Measurements taken from the supplement of paper PMC10849652.
The full data set covers some 7,900 targets. This sample favours those with a hit. About 0.6% of all pairs of compound and target were hits.

How the values were obtained:
Assay in all cases: log2 fold change, soluble protein after heating vs DMSO (PISA); higher = thermal stabilisation; K562 cells, 10 uM, 30 min; active = over 0.2 and 3.5 SD of the protein, either way, in both replicates (recomputed)
[1] = compound: CC1=C(C=C(C=C1)NC(=O)C2=CC(=CC=C2)C(C)(C)C#N)NC3=CC4=C(C=C3)N=CN(C4=O)C
Summary of the method: (§1)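 Aliquots of K562 cells (2×10^6 cells/mL) treated with 10 μM compound for 30 min were heated for 3 min over 48°C-58°C. After pooling and extraction in PBS with 0.5% NP-40 at 4°C, soluble protein from a 21,000xg, 90 min spin was quantified by TMTpro 16plex LC-MS/MS with channel sums equalised. Thermal stability is expressed against control samples, from duplicates, as a log2 fold change.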

[2] = compound: CC1=C(C=C(C=C1)NC(=O)C2=CC(=CC=C2)N(C)C)NC(=O)C3=CC=C(C=C3)O
Summary of the method: as §1

[3] = compound: CC1=CC=C(C=C1)SC2=C3C=C(SC3=CN=C2)C(=O)N
Summary of the method: as §1

[4] = compound: CC1=NC(=CC=C1)C2=C(N=C(N2)C(C)(C)C)C3=CC4=NC=CN=C4C=C3
Summary of the method: as §1

Nexturastat A = compound: CCCCN(Cc1ccc(C(=O)NO)cc1)C(=O)Nc1ccccc1 [Nexturastat A]
Summary of the method: as §1

vemurafenib = compound: CCCS(=O)(=O)Nc1ccc(F)c(C(=O)c2c[nH]c3ncc(-c4ccc(Cl)cc4)cc23)c1F [vemurafenib]
Summary of the method: as §1

[5] = compound: CCCS(=O)(=O)Nc1ccc(F)c(C(=O)c2c[nH]c3ncc(Cl)cc23)c1F
Summary of the method: as §1

[6] = compound: CCCc1cc(C)[nH]c(=O)c1CNC(=O)c1cc(-c2ccnc(N3CCN(C)CC3)c2)cc2c1cnn2C(C)C
Summary of the method: as §1

givinostat = compound: CCN(CC)Cc1ccc2cc(COC(=O)Nc3ccc(C(=O)NO)cc3)ccc2c1 [givinostat]
Summary of the method: as §1

barasertib = compound: CCN(CCCOc1ccc2c(Nc3cc(CC(=O)Nc4cccc(F)c4)[nH]n3)ncnc2c1)CCOP(=O)(O)O [barasertib]
Summary of the method: as §1

Measured: log2 fold change

MIF (UniProt P14174)
Chain of UniProt P14174 (P14174 whole entry, looked up): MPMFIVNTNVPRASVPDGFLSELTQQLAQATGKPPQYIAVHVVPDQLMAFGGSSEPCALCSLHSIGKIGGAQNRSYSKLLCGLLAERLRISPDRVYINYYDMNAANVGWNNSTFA
inactive: [1] 0.056 | [2] -0.014 | [3] 0.056 | [4] 0.098 | Nexturastat A -0.29 | vemurafenib -0.009 | [5] -0.047 | [6] -0.076 | givinostat -0.113 | barasertib -0.009

L2HGDH (UniProt Q9H9P8)
inactive: [1] 0.03 | [2] 0.009 | [3] 0.021 | [4] -0.046 | Nexturastat A -0.102 | vemurafenib 0.015 | [5] -0.042 | [6] -0.081 | givinostat -0.016 | barasertib 0.011

IPO13 (UniProt O94829)
Chain of UniProt O94829 (O94829 whole entry, looked up): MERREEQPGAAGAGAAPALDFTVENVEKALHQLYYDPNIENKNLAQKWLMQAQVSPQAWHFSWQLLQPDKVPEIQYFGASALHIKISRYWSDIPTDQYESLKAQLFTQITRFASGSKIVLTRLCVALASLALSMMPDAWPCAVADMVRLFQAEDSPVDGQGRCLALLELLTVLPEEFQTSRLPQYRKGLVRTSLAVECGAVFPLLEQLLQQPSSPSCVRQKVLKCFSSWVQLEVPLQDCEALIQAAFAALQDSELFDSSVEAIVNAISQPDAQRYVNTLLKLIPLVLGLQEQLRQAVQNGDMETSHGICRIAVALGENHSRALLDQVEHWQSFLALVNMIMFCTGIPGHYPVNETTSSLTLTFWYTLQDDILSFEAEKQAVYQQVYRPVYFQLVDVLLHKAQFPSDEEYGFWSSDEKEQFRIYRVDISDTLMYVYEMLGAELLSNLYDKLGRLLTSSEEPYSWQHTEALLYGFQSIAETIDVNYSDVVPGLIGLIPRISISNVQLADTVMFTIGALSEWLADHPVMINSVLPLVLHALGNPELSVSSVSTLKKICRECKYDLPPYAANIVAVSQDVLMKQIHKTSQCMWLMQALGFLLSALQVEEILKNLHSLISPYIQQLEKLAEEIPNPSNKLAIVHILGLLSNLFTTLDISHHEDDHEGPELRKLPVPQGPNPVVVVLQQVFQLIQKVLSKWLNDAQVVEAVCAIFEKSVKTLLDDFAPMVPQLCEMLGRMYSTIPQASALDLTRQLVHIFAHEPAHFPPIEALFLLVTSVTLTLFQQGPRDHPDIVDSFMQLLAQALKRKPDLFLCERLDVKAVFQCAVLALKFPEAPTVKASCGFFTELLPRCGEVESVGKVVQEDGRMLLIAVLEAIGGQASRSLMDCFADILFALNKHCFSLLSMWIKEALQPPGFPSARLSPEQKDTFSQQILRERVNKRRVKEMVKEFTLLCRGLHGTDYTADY
inactive: [1] 0.068 | [2] -0.013 | [3] -0.008 | [4] -0.027 | Nexturastat A -0.03 | vemurafenib -0.01 | [5] 0.047 | [6] 0.009 | givinostat -0.011 | barasertib 0.044

LNPEP (UniProt Q9UIQ6)
inactive: [1] 0.018 | [2] 0.03 | [3] 0.01 | [4] -0.009 | Nexturastat A -0.051 | vemurafenib -0.013 | [5] 0.015 | [6] 0.008 | givinostat 0.014 | barasertib -0.009

MAGEC2 (UniProt Q9UBF1)
inactive: [1] 0.017 | [2] 0.045 | [3] -0.046 | [4] 0.057 | Nexturastat A 0 | vemurafenib 0.035 | [5] 0.04 | [6] 0.005 | givinostat -0.013 | barasertib -0.005

MAP2K1 (UniProt Q02750)
inactive: [1] -0.013 | [2] 0.001 | [3] 0.029 | [4] 0.049 | Nexturastat A -0.061 | vemurafenib -0.009 | [5] 0.018 | [6] 0.129 | givinostat 0.007 | barasertib 0.005

LIMD1 (UniProt Q9UGP4)
Chain of UniProt Q9UGP4 (Q9UGP4 whole entry, looked up): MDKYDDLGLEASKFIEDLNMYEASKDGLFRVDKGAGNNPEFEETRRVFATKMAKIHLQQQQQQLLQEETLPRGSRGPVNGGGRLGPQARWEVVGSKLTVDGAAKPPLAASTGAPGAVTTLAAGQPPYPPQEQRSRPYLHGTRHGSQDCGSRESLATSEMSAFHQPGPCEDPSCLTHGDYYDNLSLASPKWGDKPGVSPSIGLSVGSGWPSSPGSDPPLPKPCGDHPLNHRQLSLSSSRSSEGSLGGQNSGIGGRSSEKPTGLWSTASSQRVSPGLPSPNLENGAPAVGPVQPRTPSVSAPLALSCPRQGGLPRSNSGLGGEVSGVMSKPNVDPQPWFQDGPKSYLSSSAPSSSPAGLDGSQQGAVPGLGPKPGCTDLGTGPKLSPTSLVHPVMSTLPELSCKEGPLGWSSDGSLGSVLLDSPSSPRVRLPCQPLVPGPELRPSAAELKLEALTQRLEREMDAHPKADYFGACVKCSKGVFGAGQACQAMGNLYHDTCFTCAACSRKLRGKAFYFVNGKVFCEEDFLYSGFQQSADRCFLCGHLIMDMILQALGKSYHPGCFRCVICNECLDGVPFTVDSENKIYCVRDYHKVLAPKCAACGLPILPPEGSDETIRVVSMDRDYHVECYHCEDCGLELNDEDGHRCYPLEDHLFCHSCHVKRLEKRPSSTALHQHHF
inactive: [1] 0 | [2] 0.009 | [3] 0.037 | [4] -0.012 | Nexturastat A -0.022 | vemurafenib 0.024 | [5] 0.084 | [6] 0.019 | givinostat 0.02 | barasertib -0.017

MFN1 (UniProt Q8IWA4)
Chain of UniProt Q8IWA4 (Q8IWA4 whole entry, looked up): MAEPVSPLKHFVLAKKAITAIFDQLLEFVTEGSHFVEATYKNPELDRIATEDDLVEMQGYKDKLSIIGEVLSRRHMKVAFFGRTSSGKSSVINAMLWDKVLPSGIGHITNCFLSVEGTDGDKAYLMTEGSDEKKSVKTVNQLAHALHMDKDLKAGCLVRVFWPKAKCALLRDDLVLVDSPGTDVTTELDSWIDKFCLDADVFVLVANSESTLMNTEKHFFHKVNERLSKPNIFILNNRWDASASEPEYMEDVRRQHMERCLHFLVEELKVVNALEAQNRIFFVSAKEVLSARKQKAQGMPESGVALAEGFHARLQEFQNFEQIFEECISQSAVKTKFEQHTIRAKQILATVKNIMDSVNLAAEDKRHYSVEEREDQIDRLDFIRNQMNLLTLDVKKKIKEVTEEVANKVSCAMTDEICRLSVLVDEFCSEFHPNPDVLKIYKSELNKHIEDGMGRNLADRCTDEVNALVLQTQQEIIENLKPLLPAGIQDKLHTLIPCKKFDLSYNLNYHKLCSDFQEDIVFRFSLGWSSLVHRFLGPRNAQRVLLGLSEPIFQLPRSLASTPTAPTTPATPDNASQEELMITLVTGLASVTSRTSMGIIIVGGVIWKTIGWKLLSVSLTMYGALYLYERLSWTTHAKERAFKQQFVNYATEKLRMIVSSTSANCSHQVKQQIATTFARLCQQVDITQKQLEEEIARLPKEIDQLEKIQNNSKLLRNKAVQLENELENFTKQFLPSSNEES
inactive: [1] -0.007 | [2] 0.035 | [3] 0.039 | [4] -0.04 | Nexturastat A -0.032 | vemurafenib -0.061 | [5] -0.021 | [6] -0.19 | givinostat 0.053 | barasertib 0.016

MIA2 (UniProt Q96PC5)
Chain of UniProt Q96PC5 (Q96PC5 whole entry, looked up): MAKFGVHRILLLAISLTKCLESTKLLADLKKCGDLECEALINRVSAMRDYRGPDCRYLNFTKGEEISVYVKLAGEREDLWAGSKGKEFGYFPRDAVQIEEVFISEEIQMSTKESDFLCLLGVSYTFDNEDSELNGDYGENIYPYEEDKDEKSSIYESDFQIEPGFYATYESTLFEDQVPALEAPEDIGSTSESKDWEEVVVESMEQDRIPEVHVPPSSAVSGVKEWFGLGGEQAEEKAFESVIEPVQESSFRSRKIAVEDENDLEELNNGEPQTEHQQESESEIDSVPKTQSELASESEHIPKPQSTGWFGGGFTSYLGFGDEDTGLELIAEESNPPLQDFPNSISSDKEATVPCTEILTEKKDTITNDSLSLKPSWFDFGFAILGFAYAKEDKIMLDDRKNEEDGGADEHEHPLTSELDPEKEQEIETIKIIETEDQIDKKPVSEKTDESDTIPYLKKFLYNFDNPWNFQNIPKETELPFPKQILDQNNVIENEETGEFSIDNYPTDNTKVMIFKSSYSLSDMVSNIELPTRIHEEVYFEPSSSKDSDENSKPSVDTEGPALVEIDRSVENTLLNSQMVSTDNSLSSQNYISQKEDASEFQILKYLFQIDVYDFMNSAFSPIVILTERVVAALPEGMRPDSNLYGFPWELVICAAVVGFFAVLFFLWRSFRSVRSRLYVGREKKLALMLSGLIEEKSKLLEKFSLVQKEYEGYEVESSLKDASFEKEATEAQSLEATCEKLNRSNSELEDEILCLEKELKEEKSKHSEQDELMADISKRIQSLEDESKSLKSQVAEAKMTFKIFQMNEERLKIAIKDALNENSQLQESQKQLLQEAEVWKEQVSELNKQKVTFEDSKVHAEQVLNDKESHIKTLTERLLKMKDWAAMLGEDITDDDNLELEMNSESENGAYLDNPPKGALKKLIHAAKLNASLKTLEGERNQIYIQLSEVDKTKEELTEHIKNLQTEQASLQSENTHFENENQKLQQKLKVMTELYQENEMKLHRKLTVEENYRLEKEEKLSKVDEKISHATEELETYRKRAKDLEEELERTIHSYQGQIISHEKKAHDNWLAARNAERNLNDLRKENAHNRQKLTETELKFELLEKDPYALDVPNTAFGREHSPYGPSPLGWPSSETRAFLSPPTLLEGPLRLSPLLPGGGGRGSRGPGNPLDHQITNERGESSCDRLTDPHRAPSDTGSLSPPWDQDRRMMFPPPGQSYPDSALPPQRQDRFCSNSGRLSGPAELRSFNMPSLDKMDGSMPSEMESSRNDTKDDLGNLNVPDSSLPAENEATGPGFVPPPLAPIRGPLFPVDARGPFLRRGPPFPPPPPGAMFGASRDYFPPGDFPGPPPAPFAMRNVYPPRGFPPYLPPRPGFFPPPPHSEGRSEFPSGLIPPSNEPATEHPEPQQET
inactive: [1] 0.009 | [2] -0.012 | [3] -0.002 | [4] -0.016 | Nexturastat A 0.015 | vemurafenib 0.003 | [5] -0.062 | [6] 0.128 | givinostat 0.003 | barasertib 0.021

LEMD3 (UniProt Q9Y2U8)
Chain of UniProt Q9Y2U8 (Q9Y2U8 whole entry, looked up): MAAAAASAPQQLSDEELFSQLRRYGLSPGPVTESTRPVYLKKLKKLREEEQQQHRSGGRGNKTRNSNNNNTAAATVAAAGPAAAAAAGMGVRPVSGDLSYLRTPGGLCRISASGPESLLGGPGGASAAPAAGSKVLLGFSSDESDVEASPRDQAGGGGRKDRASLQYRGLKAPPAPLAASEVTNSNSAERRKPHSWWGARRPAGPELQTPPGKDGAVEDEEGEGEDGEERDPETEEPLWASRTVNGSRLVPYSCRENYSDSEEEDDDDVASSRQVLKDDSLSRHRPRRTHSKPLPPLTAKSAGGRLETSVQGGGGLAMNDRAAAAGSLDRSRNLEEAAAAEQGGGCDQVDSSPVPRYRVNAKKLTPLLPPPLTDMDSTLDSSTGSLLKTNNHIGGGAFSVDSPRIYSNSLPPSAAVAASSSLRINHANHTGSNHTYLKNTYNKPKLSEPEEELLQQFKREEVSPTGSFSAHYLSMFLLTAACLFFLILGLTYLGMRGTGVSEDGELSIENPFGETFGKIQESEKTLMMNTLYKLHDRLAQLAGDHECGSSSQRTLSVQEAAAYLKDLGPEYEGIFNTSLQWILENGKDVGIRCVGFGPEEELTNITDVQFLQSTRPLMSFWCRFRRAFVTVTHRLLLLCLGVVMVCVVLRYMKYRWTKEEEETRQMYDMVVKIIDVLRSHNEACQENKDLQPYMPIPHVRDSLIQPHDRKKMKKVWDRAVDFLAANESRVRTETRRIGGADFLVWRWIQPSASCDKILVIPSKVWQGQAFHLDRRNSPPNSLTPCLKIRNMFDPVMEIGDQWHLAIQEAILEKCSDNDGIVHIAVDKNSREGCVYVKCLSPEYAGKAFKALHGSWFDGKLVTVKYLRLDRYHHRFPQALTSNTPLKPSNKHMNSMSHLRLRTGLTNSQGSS
inactive: [1] -0.066 | [2] -0.071 | [3] -0.005 | [4] -0.017 | Nexturastat A 0.026 | vemurafenib 0.056 | [5] 0.005 | [6] 0.054 | givinostat 0.077 | barasertib 0.023

MAPKAPK2 (UniProt P49137)
inactive: [1] 0.077 | [2] 0.082 | [3] -0.008 | [4] 0.019 | Nexturastat A -0.047 | vemurafenib 0.074 | [5] 0.045 | [6] 0.038 | givinostat 0.026 | barasertib -0.001

KIF13A isoform 4 (UniProt Q9H1H9)
inactive: [1] 0.035

MFGE8 (UniProt Q08431)
inactive: [1] 0.034 | [2] -0.027 | [3] -0.122 | [4] -0.061 | Nexturastat A 0.161 | vemurafenib -0.028 | [5] -0.124 | [6] 0.019 | givinostat -0.004 | barasertib -0.057

KMT5A (UniProt Q9NQR1)
inactive: [1] 0.07

METAP1D (UniProt Q6UB28)
inactive: [1] -0.022 | [2] 0.009 | [3] 0.047 | [4] -0.09 | Nexturastat A -0.087 | vemurafenib -0.032 | [5] -0.053 | [6] 0.056 | givinostat -0.054 | barasertib -0.074

MICOS13 (UniProt Q5XKP0)
Chain of UniProt Q5XKP0 (Q5XKP0 whole entry, looked up): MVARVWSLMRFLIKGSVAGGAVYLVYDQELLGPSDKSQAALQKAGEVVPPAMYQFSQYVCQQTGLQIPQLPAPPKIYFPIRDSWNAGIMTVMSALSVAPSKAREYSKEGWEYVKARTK
inactive: [1] 0.041 | [2] -0.06 | [3] 0.056 | [4] 0.065 | Nexturastat A -0.065 | vemurafenib 0.018 | [5] 0.077 | [6] -0.069 | givinostat 0.027 | barasertib 0.034

KIF1B isoform 4 (UniProt O60333)
inactive: [1] -0.07 | [2] 0.058 | [3] 0.008 | [4] 0.024 | Nexturastat A 0.024 | vemurafenib 0.002 | [5] 0.043 | [6] 0.018 | givinostat 0.122 | barasertib 0.073

MGST1 (UniProt P10620)
inactive: [1] 0.062 | [2] 0.044 | [3] -0.017 | [4] 0.017 | Nexturastat A -0.07 | vemurafenib 0.067 | [5] -0.007 | [6] -0.093 | givinostat -0.027 | barasertib -0.035

KCTD2 (UniProt Q14681)
inactive: [1] -0.421 | [2] 0.087 | [3] -0.343 | [4] -0.084 | Nexturastat A 0.072 | vemurafenib -0.164 | [5] -0.468 | [6] -0.163 | givinostat 0.078 | barasertib 0.018

IGF2R (UniProt P11717)
inactive: [1] -0.039 | [2] -0.016 | [3] 0.037 | [4] -0.004 | Nexturastat A 0.014 | vemurafenib -0.022 | [5] -0.007 | [6] -0.036 | givinostat -0.018 | barasertib 0.002

KIF3B (UniProt O15066)
inactive: [1] -0.082 | [2] 0.05 | [3] -0.022 | [4] -0.042 | Nexturastat A 0.097 | vemurafenib 0.018 | [5] 0.017 | [6] -0.019 | givinostat 0.067 | barasertib -0.062

KPNA4 (UniProt O00629)
inactive: [1] 0.016 | [2] 0.007 | [3] 0.017 | [4] 0.045 | Nexturastat A -0.008 | vemurafenib 0.031 | [5] 0.038 | [6] 0.023 | givinostat 0.006 | barasertib 0.007

LEO1 (UniProt Q8WVC0)
inactive: [1] -0.086 | [2] -0.113 | [3] 0 | [4] -0.075 | Nexturastat A 0.109 | vemurafenib -0.025 | [5] 0.033 | [6] 0.029 | givinostat 0.118 | barasertib 0.032

MAP2K3 isoform 3 (UniProt P46734)
inactive: [1] -0.071 | [2] -0.074 | [3] -0.051 | [4] -0.08 | Nexturastat A 0.103 | vemurafenib -0.031 | [5] -0.008 | [6] 0.021 | givinostat 0.002 | barasertib 0.042

MED17 (UniProt Q9NVC6)
inactive: [1] 0.042 | [2] -0.03 | [3] -0.186 | [4] 0.005 | Nexturastat A 0.052 | vemurafenib 0.071 | [5] -0.168 | [6] 0.025 | givinostat -0.014

KIF2C (UniProt Q99661)
inactive: [1] 0.012 | [2] -0.038 | [3] 0.057 | [4] 0.067 | Nexturastat A 0.02 | vemurafenib 0.087 | [5] 0.053 | [6] 0.03 | givinostat 0.016 | barasertib 0.053

LAMP2 (UniProt P13473)
inactive: [1] 0 | [2] 0.093 | [3] -0.043 | [4] 0.066 | Nexturastat A -0.104 | vemurafenib 0.05 | [5] 0.048 | [6] -0.028 | givinostat -0.02 | barasertib 0.007

LARP1 (UniProt Q6PKG0)
inactive: [1] 0.01 | [2] 0.032 | [3] -0.035 | [4] 0.029 | Nexturastat A 0.142 | vemurafenib -0.033 | [5] -0.03 | [6] 0.046 | givinostat 0.012 | barasertib -0.006

LARP4B (UniProt Q92615)
inactive: [1] 0.055 | [2] 0.032 | [3] 0.016 | [4] 0.001 | Nexturastat A 0.127 | vemurafenib 0.016 | [5] 0.022 | [6] 0.05 | givinostat 0.061 | barasertib -0.025

LRRFIP1 (UniProt Q32MZ4)
inactive: [1] -0.024 | [2] 0.003 | [3] -0.012 | [4] -0.01 | Nexturastat A 0.005 | vemurafenib -0.019 | [5] -0.027 | [6] -0.002 | givinostat 0.014 | barasertib 0.004

IMMT isoform 2 (UniProt Q16891)
inactive: [1] 0.053 | [2] 0.074 | [3] -0.05 | [4] 0.002 | Nexturastat A -0.155 | vemurafenib -0.006 | [5] 0.018 | [6] 0.325 | givinostat 0.045 | barasertib 0.081
